Reference: PubChem BioAssay (EPA / NIEHS)
Values joined by “and” are separate entries in the source; they are usually repeats but may differ in a detail not shown here. Equal entries are not always repeated. Records with an inconclusive call do not appear. More than one record can exist for a structure, and the calls need not agree. Active and inactive are the calls of the source. How the source made its calls, unless noted: active means hit-call score of the fitted dose curve at least 0.9, where 1 is the maximum; inactive means score below 0.9.

Assays:
[1] = TAMU_PeakParms_SingleDonor1434_Chronotropy: Texas A&M University (TAMU) 1.5-hr Human Induced Pluripotent Stem Cell (iPSC)-derived Cardiomyocytes Calcium (Ca+2) Flux Assay for Cardiotoxicity: Chronotropy (changes in peak frequency) (AID 2284217); details: actives raise or lower the signal
Method in brief: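 iPSC-derived cardiomyocytes (single donor 1434) dosed at 0.2, 1, 10 and 100 uM in 0.5% DMSO for 1.5 h at 37C; Ca2+ dye fluorescence gave average beat frequency. Zero-beat points removed; bidirectional fit versus DMSO, POD as EC05.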

[2] = TAMU_PeakParms_SingleDonor1434_QT: Texas A&M University (TAMU) 1.5-hr Human Induced Pluripotent Stem Cell (iPSC)-derived Cardiomyocytes Calcium (Ca+2) Flux Assay for Cardiotoxicity: QT (decay-rise ratio) (AID 2284235; active means hit-call score of the fitted dose curve at least 0.9, where 1 is the maximum)
Method in brief: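 Decay/rise ratio of calcium-flux fluorescence scored after 90 min exposure (37C) of donor 1434 iPSC cardiomyocytes to 0.2–100 uM (0.5% DMSO). Beat-cessation and severe-notch points removed; POD is EC05, a 5% rise over DMSO.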

[3] = CCTE_Mundy_HCI_Cortical_NOG_NeuriteCount: CCTE's Neurite Outgrowth Assay in rat cortical cells for Neurite Count, Mundy Lab (AID 2284212);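 further: cells fixed about two days after chemical exposure began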
Method in brief: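 Rat cortical primary cells; compound added 2 h post-plating, 1/10 dilution of working solution. Anti-betaIII-tubulin/AF488 ICC; ArrayScan neurite count vs DMSO.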

[4] = CCTE_Mundy_HCI_Cortical_NOG_NeuriteLength: CCTE's Neurite Outgrowth Assay in rat cortical cells for Neurite Length, Mundy Lab (AID 2284213);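 on AC50: neurites imaged about 48 to 50 h after chemical exposure began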
Method in brief: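 First, rat primary cortical cells were plated and, 2 h later, given test chemical as a 1/10 dilution. Finally, βIII-tubulin immunostaining enabled automated imaging of neurite length.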

[5] = CCTE_Mundy_HCI_Cortical_Synap_Neur_Matur_NeuriteLength: CCTE's Synaptogenesis and Neurite Maturation Assay in rat cortical cells for Neurite Length, Mundy Lab (AID 2284214)
Method in brief: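 Read-out: high-content imaging of MAP2-labelled neurites, with synaptophysin and Hoechst co-stain, in rat cortical cultures fixed at DIV 12. Activity fitted in positive direction relative to DMSO baseline.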

[6] = CCTE_Mundy_HCI_Cortical_Synap_Neur_Matur_NeuriteSpotCountPerNeuron: CCTE's Synaptogenesis and Neurite Maturation Assay in rat cortical cells for Neurite Spot Count per Neuron Count, Mundy Lab (AID 2284215)
Method in brief: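 Developing rat cortical neurons, with glia suppressed by AraC, are exposed to chemicals from DIV 7 to DIV 12. Automated fluorescence imaging of MAP2-labelled neurites and synaptophysin puncta yields a count per neuron, normalised against DMSO wells.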

[7] = CCTE_Mundy_HCI_Cortical_Synap_Neur_Matur_SynapseCount: CCTE's Synaptogenesis and Neurite Maturation Assay in rat cortical cells for Synapse Count, Mundy Lab (AID 2284218)
Method in brief: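 Read-out: synapse number per neuron, automated high-content imaging of fixed cells immunostained for MAP2 and synaptophysin plus Hoechst nuclei. Rat primary cortical cultures, AraC at DIV 5, chemical dosing DIV 7–12. Positive-direction fit relative to DMSO.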

[8] = CCTE_Mundy_HCI_Cortical_Synap_Neur_Matur_NeuriteCount: CCTE's Synaptogenesis and Neurite Maturation Assay in rat cortical cells for Neurite Count, Mundy Lab (AID 2284222)
Method in brief: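 Rat primary cortical cells; AraC added at DIV 5, chemicals dosed with media change at DIV 7 through DIV 12. MAP2/synaptophysin/Hoechst immunostaining, high-content imaging of neurite number; fitted relative to DMSO.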

[9] = CCTE_Mundy_HCI_Cortical_Synap_Neur_Matur_CellBodySpotCount: CCTE's Synaptogenesis and Neurite Maturation Assay in rat cortical cells for Cell Body Spot Count, Mundy Lab (AID 2284223)
Method in brief: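 Chemicals were applied to AraC-treated rat primary cortical cells at DIV 7 and measured at DIV 12. Fixed cells were labelled for MAP2, synaptophysin and nuclei, and high-content imaging gave cell body synaptophysin spot counts per neuron relative to DMSO.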

[10] = CCTE_Mundy_HCI_hNP1_Pro_ResponderAvgInten: CCTE's Proliferation Assay in human neuroprogenitor cells, Mundy Lab (AID 2284224; active means hit-call score of the fitted dose curve at least 0.9, where 1 is the maximum;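 further: human neural progenitor cells hNP1 derived from WA09 embryonic stem cells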)
Method in brief: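 Human neuroprogenitors (hNP1, WA09 lineage) receive test chemical after 40 to 44 hours of attachment. A four-hour BrdU pulse begins twenty hours later, followed by fixation and high content imaging; signal is referenced to DMSO controls.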

[11] = UKN2_HCS_IMR90_cell_viability: Viability Assessment in the University of Konstanz (UKN) Leist Lab Neural Crest Cell Migration Assay in human induced IMR90 Pluripotent Stem Cells (UKN2) (AID 2284233);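 further: viability of neural crest cells differentiated from IMR90 iPSC measured by calcein-AM fluorescence imaging; cells exposed to compound for 24 h after a 24 h migration phase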
Method in brief: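 cMINC format, iPSC-derived neural crest (IMR90); 24 h migration (EGF/FGF, N2-S), then 24 h toxicant. Calcein-AM/H-33342 stain 30 min; fluorescence intensity by HCS; DMSO-normalised, bidirectional fitting.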

[12] = BSK_BT_PBMCCytotoxicity: PBMC Cytotoxicity Assessment in the BioMAP Diversity Plus: BT Assay (AID 2284225); details: primary human B cells with PBMC;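 further: PBMC viability measured by Alamar Blue dye reduction fluorescence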
Method in brief: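 Primary human co-culture of B cells and PBMC, pre-dosed 1 h then activated with SEB and TSST-1. Cytotoxicity is taken from Alamar Blue dye reduction, added for 6 h at the end of a 90 h incubation.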

[13] = read-out: Secreted IgG (sIgG), gene 3500; test: BSK_BT_sIgG: BioMAP Diversity Plus: BT Assay for Secreted IgG (sIgG) Biomarker Activity (AID 2284226); details: primary human B cells with PBMC
Method in brief: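 Human B cell/PBMC co-culture; compound exposure 24 h; sIgG by ELISA; gain-of-signal fit vs DMSO baseline.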

[14] = BSK_BT_Bcell_Proliferation: Viability Assessment in the BioMAP Diversity Plus: BT Assay for B cell Proliferation (AID 2284227); details: primary human B cells with PBMC
Method in brief: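 Human B cells co-cultured with PBMC were dosed with test chemicals and relative cell number was quantified by SRB staining at 72 h. Cells were fixed in 10% TCA, stained with 0.1% SRB and read at 560 nm. Activity was fitted in the positive direction against DMSO.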

[15] = read-out: Interleukin 6 (IL6), IL6 (gene 3569); test: BSK_BT_xIL6: BioMAP Diversity Plus: BT Assay for Interleukin 6 (IL6) Biomarker Activity (AID 2284228); details: primary human B cells with PBMC
Method in brief: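 IL-6 secretion measured (Luminex xMAP) in human primary B cell + PBMC co-culture at 24 h of chemical exposure; DMSO served as negative control and activity baseline, with curves fitted for increase.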

[16] = read-out: Tumor necrosis factor (Homo sapiens) (UniProt P01375); test: BSK_BT_xTNFa: BioMAP Diversity Plus: BT Assay for Tumor necrosis factor alpha (TNF-alpha) Biomarker Activity (AID 2284230); details: primary human B cells with PBMC
Method in brief: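 B cells with PBMC in co-culture, dosed and sampled at 24 h; secreted TNF-alpha measured by Luminex xMAP bead assay. Activity fitted in the gain direction against DMSO as negative control and baseline.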

Measured: AC50

Tumor necrosis factor (Homo sapiens), sequence (P01375 whole entry, looked up): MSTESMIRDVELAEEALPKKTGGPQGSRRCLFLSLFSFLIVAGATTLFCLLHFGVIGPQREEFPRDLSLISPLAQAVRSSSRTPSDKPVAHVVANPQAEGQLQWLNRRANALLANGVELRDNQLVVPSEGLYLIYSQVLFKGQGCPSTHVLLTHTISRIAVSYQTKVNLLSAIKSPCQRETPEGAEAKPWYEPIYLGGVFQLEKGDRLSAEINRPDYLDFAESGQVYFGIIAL

O=P(Oc1ccccc1)(Oc1ccccc1)Oc1ccccc1
inactive: [1] | [2]

CO/N=C(/C(=O)OC)c1ccccc1COc1ccccc1C
inactive: [10]
active: [3] 19.1 µM | [4] 14.5 µM | [5] 6.23 µM | [6] 3.31 µM | [7] 3.28 µM | [8] 5.23 µM | [9] 3.33 µM | [11] 9.92 µM

OCC(F)(F)OC(F)(F)C(F)(F)OC(F)(F)CO
inactive: [12] | [13] | [14] | [15] | [16]

CCOc1ccc(C(C)(C)COCc2cccc(Oc3ccccc3)c2)cc1
active: [3] 21.9 µM | [5] 3.81 µM | [6] 11.9 µM | [7] 15 µM
inactive: [4] | [8] | [9] | [10]

O=C(O)C=CC(F)(C(F)(F)F)C(F)(F)F
inactive: [12] | [13] | [14] | [15] | [16]

c1ccc2c(c1)sc1ccccc12
inactive: [12] | [13] | [14] | [15] | [16]

N#Cc1c(-c2ccc(Cl)cc2)[nH]c(C(F)(F)F)c1Br
active: [12] 2.33 µM | [13] 0.309 µM | [14] 2.37 µM | [15] 0.556 µM | [16] 10.8 µM

OCC(F)(F)OC(F)(F)C(F)(F)OC(F)(F)C(F)(F)OC(F)(F)F
active: [12] 30.7 µM and 43.3 µM | [13] 50.4 µM and 44.2 µM | [14] 22.6 µM and 52.7 µM | [15] 46.6 µM and 45.2 µM | [16] 50.4 µM and 30 µM

Cc1c([N+](=O)[O-])cc2c(c1[N+](=O)[O-])C(C)(C)CC2(C)C
active: [12] 33.2 µM | [13] 20 µM | [14] 20 µM | [16] 29.5 µM
inactive: [15]

CC(C)Nc1ccc(Nc2ccccc2)cc1
active: [12] 2.89 µM | [13] 2.73 µM | [14] 2.3 µM | [15] 4.22 µM | [16] 5 µM

Nc1ccc([N+](=O)[O-])cc1Cl
inactive: [12] | [13] | [14] | [15] | [16]

Cc1ccc2c(c1N)C(=O)c1ccccc1C2=O
active: [15] 0.144 µM | [16] 20 µM
inactive: [12] | [13] | [14]

CCCCC(CC)COC(=O)c1c(Br)c(Br)c(Br)c(Br)c1C(=O)OCC(CC)CCCC (stereo not given)
inactive: [12] | [13] | [14] | [15] | [16]

O=S(=O)(F)C(F)(F)C(F)(F)C(F)(F)C(F)(F)C(F)(F)C(F)(F)C(F)(F)C(F)(F)F
inactive: [12] | [13] | [14] | [15] | [16]

O=P(OCC(Br)CBr)(OCC(Br)CBr)OCC(Br)CBr (stereo not given)
inactive: [12]
active: [13] 16.9 µM | [14] 23.9 µM | [15] 17.4 µM | [16] 33.6 µM

NC(=O)C(F)(F)C(F)(F)F
inactive: [12] | [13] | [14] | [15] | [16]

CCOP(=S)(S)OCC
inactive: [12] | [14] | [15] | [16]
active: [13] 4.15 µM

CC(Cl)CN(C)C (stereo not given)
inactive: [12] | [13] | [14] | [15] | [16]

CCOP(=S)(OCC)SCSc1ccc(Cl)cc1
inactive: [12] | [14] | [15] | [16]
active: [13] 20 µM

N#Cc1cc([N+](=O)[O-])ccc1N
inactive: [12] | [13] | [14] | [15] | [16]

COP(=O)(O)OC
inactive: [12] | [13] | [14] | [15] | [16]

C=CC(=O)OCC(CC)(COC(=O)C=C)COC(=O)C=C
active: [12] 2.98 µM | [13] 0.516 µM | [14] 2.36 µM | [15] 1.46 µM | [16] 2.61 µM

CCOP(=S)(OCC)SCS(=O)(=O)CC
inactive: [12] | [13] | [14] | [15] | [16]

O=C(O)C(F)(F)C(F)(F)C(=O)O
inactive: [12] | [13] | [14] | [15] | [16]
active: [16] 0.222 µM

ClC(Cl)=C(c1ccc(Cl)cc1)c1ccccc1Cl
active: [12] 37.2 µM | [13] 29.6 µM | [14] 34.4 µM | [15] 30 µM | [16] 31.1 µM

COP(N)(=S)OC
inactive: [12] | [13] | [14] | [15] | [16]

O=C(O)C(F)(F)OC(F)(F)C(F)(F)OC(F)(F)C(=O)O
inactive: [12] | [13] | [14] | [15] | [16]
